# High-throughput results (PubChem BioAssay)
# D3 antag: D3 dopamine receptor (human) antagonism; P35462; D3R cells, DiscoveRx beta-arrestin luminescence, antagonist mode; stronger effect = lower value; max response, negative = inhibition, %; 2.5% of 360,000 active; in the data active = max response below about -50%; inconclusive = no clear call, values can overlap the other calls; also: % is scaled to controls: 0 for no effect and ±100 for the full control effect
# Target sequence (P35462 whole entry, looked up): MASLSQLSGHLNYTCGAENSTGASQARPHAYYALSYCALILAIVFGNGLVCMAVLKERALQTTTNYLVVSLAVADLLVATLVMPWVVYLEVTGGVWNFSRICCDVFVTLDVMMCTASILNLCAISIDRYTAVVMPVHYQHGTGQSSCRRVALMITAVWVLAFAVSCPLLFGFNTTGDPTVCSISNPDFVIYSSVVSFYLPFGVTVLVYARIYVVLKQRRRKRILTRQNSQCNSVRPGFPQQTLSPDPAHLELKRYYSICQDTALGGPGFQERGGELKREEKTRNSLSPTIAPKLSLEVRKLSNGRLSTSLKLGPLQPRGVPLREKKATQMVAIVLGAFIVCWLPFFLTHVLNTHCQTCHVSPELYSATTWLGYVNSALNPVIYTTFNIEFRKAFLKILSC
#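 Cells expressing the human receptor were seeded at 1500 cells/well, incubated overnight at 37 degrees C in 5% CO2, then exposed to library compounds with dopamine controls for 90 minutes at 37 degrees C before luminescent detection.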
# S2 tox: cell viability loss in ATXN counter-screen | S2 cells (HEK-293 line with an ATXN2-luciferase reporter) viability, CellTiter-Fluor protease fluorescence, 24 h | Potency, µM (titrated, usually from 56.7 µM), hits mostly cytotoxic | 0.49% of 400,000 active | AID 651635; also: potency is read from the fitted curve at half-maximal effect; nearly all actives have a fitted effect of over 40% in size
# D3 ag: activates the human D3 dopamine receptor. AID 652048. 0.58% of 410,000 active. max activation, %. D3R DiscoveRx beta-arrestin cells, luminescence, 90 min; in the data active = max activation above about 30%; also: 0% is about no effect
#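 Agonist mode: compounds and dopamine controls were applied to plated cells for 90 min at 37 degrees C after an overnight attachment at 1500 cells/well. Luminescent read-out followed 30 - 60 minutes at room temperature with DiscoveRx detection reagent.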
# HepG2 viability: counter-screen for TGF-b inhibitors: cytotoxicity in HepG2 cells. HepG2 CAGA-GFP viability, ATP luminescence, 18 h. Potency, µM (top dose mostly 46.1 µM), without a hit: at the highest dose activity change, negative = cytotoxicity, most hits filed as cytotoxic. 0.76% of 410,000 active. AID 588856; also: potency is read from the fitted curve at half-maximal effect
#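 CellTiter-Glo luminescence gave cytotoxicity after 18 hours at 37 degrees C. The cells were HepG2 CAGA-GFP in 1% FBS DMEM, stimulated with 500 pg/mL TGF-beta after compound addition. %Activity was normalised to no-cell wells (complete cell-killing) and DMSO (no toxicity), and curves were fitted and classified.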
# TGFb inhibitor: blocks TGF-b signaling | HepG2 CAGA-GFP TGF-b/SMAD3 reporter, GFP fluorescence, 18 h; TGF-beta stimulated, 500 pg/mL final | Potency, µM (top dose mostly 46.1 µM), for inactives: at the top dose activity, negative = inhibition, most hits filed as inhibitors | 1.2% of 410,000 active | AID 588855; also: potency is read from the fitted curve at half-maximal effect; % is scaled to controls: 0 for no effect and ±100 for the full control effect; nearly all actives have a fitted effect of over 65% in size
#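 Smad-responsive CAGA-GFP expression was quantified in HEPG2 cells exposed to compounds and 500 pg/mL final TGF-beta for 18 h at 37 degrees C; unstimulated wells defined full inhibition.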
# ATXN2 expr inh: ATXN2 expression inhibition; HEK-293 ATXN2-luciferase reporter, luminescence, 24 h; Potency, µM (highest dose often 57 µM), for the others: at the top dose activity change, negative = inhibition, usual class: inhibitors; 0.72% of 360,000 active; also: potency is read from the fitted curve at half-maximal effect; % is scaled to controls: 0 for no effect and ±100 for the full control effect; nearly all actives have a fitted effect of over 55% in size
#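 qHTS (up to 57 uM final) was run with 24 h compound exposure of reporter cells at 37 °C. Each well was multiplexed: SteadyGlo luminescence measured ATXN2-luciferase expression after a fluorogenic Gly-Phe-AFC viability readout (25 uM final).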
# Numbers without * were called inactive; i = inactive; u = inconclusive; x = no result given; ! = not confirmed by another sample; [ ] = remark or other dose. Rows were chosen to be rich in hits. Some 4.7% of all compounds tested hit in one or more screens of this group. Unless noted, calls follow the shape of the dose curve; as a rule, active = well fitted curve in the direction sought with a large enough effect; inconclusive = small, poorly fitted or top-dose-only effect, or another doubt; inactive = no such curve, though single readings can be large; an effect the other way counts as inactive or inconclusive.
SMILES,D3 antag,S2 tox,D3 ag,HepG2 viability,TGFb inhibitor,ATXN2 expr inh
O=C1Nc2ccc(Cl)cc2C(=O)C1(F)c1ccccc1 (stereo unspecified),18,i,37*,6%,u,-4%
Cc1cc(C)c(Cc2c(C)nc3c(C(=O)NCc4ccco4)cnn3c2C)c(C)c1,-14,20µM*,-1,-93%,-14%,14µM*
CCc1ccc(OCCCCN(C)Cc2ccccc2)cc1,-71*,i,-20,-38%,-25%,-32%
Cc1nnc(-c2ccc(Cl)cc2)nc1NCCN(C)C,-6,i,-1,9%,1%,-2%[11.3 µM]
O=C(O)c1cc(-c2ccc(/C=N/Nc3ccc([N+](=O)[O-])cn3)o2)ccc1Cl,-75*,i,-20,-8%,-16%,-23%
COc1ccc2oc(=O)c(C(=O)Nc3cccc(C(=O)O)c3)cc2c1,x,i,3,-1%,36%,0.89µM*
CN1CCN(c2ncc3c(n2)CCN(Cc2ccc(Br)s2)C3)CC1,x,i,-20,0%,1%,1%
CC(=O)OCn1ncc(N2CCOCC2)c(Br)c1=O,5,u,1,2%,-3%,-14%
CN1CCc2c(c3ccccc3n2Cc2ccccc2)C1,-91*!,u,-94,-23%,-3%,-14%
O=S(=O)(/C=C/c1ccccc1)N1CCC(n2c(C3CCCO3)nc3cccnc32)CC1 (stereo unspecified),x,i,x,x,x,x
CCc1ccccc1OCCCCN1CCCCC1,-87*,i,-15,-13%,-2%,-24%
CCOC(=O)c1noc2ncn(CC(=O)Nc3cccc(Cl)c3)c(=O)c12,x,i,-7,-19%,21%,6%
O=C(CN1C(=O)C2CCCCC2C1=O)Nc1cccc([N+](=O)[O-])c1 (stereo unspecified),-6,i,-11,7%,2%,-9%
CNC(=O)N(c1ccccc1)c1ccccc1,u,i,6,2%,2%,0%
Cc1ccc2[nH]c3c(c2c1)CCCC3NC(=O)CCl (stereo unspecified),u,u,-6,18µM*,u,u
Cn1nnnc1SCCCNCc1ccc(-c2ccc(F)c(Cl)c2)o1,x,i,-26,-25%,-17%,-25%
COc1ccc(Cl)cc1NC(=S)NCCC(c1ccccc1)c1ccccc1,-65*,i,-21,-34%,u,-19%
CC1Cc2ccccc2N1S(=O)(=O)c1nnc(NC(=O)c2ccccc2)s1 (stereo unspecified),x,u,-11,-29%,14µM*,-17%
CCC1CCCCN1c1nc(-c2cccc(OC)c2O)nc2ccccc12 (stereo unspecified),28,i,31*,2%,u,2%
COc1cc(NC(=O)C/C(C)=N/NC(=O)c2cccc(O)c2)c(OC)cc1Cl,-51*,i,-17,-3%,-15%,-4%
CCOc1ccccc1CN1CCN(S(=O)(=O)CC)CC1,-51*,i,-5,0%,0%,-6%
COC(=O)C1=C[C@@H](C(=O)OC)C2C3=C(C(=O)[C@@]2(CC(C)C)NC(=O)c2ccccc2)[C@H](C)n2c(=O)n(C)c(=O)n2[C@@H]3C1 (stereo partly specified),x,x,x,-5%,u,x
O=C(O)CCC(=O)N1CCN(c2cccc(Cl)c2)CC1,-63*,i,-3,-2%,-11%,4%
COc1ccc(-c2ccccc2)cc1NC(=O)[C@@H]1O[C@H](CO)[C@@H](O)[C@H]1O,-5,i,-1,-14%,-15%,-1%
CCc1ccc(-c2cc(C(=O)Nc3ccc(S(=O)(=O)NC(C)=O)cc3)c3ccccc3n2)cc1,-93*,i,-13,1%,-4%,23%
SMILES,D3 antag,S2 tox,D3 ag,HepG2 viability,TGFb inhibitor,ATXN2 expr inh
Oc1ccc(CNCC2COc3ccccc3O2)cc1 (stereo unspecified),-73*,i,3,-18%,-16%,-2%
Cc1ccc(NC(=O)c2c(NC(=O)c3ccc(F)cc3)sc3c2CCCC3)cc1C,x,i,2,-26%,2%,52%
Cc1ccc2cc(CN(Cc3ccc(F)cc3)Cc3nnnn3C3CCCC3)c(=O)[nH]c2c1,7,x,-26,-26%,19%,u
CC1=NNC(=O)/C1=C\c1cn(-c2ccccc2)nc1-c1ccc(F)cc1,-69*,x,-3,-84%,4µM*,7.5µM*
Cc1ccc2c(c1)C(=O)C(=O)N2Cc1ccc(Cl)cc1,-64*,u,-34,-13%,u,-14%
Cc1ccc(C(C)C)c(OCc2ccc(C(=O)N/N=C/c3ccc(O)cc3O)cc2)c1,1,u,16,-96%,u,10µM*
CN1CCC(=C(c2ccccc2)c2ccc(Br)cc2)CC1,-99*,u,-26,-96%,u,x
Cc1ccc(O)c(CNc2cnc3ccccc3c2)c1,0,i,6,-12%,-19%,8%
CCC(C)NC(=O)c1cc2c(Cl)nc3ccc(C)cc3c2s1 (stereo unspecified),x,x,5,1%,-3%,x
COC(=O)C1=NN(C(=O)c2ccc(Cl)cc2)C(O)(c2ccccc2)C1 (stereo unspecified),u,i,-25,-20%,u,-11%
O=C(O)C1OC(Oc2cc3oc(-c4ccccc4)cc(=O)c3c(O)c2O)C(O)C(O)C1O (stereo unspecified),23,i,32*,0%,-12%,9%
Cc1ccc(NC(=S)NC(=O)CC2CC(C)(C)OC2=O)cc1 (stereo unspecified),13,i,3,9%,9%,x
COc1ccc(-c2nn3c(-c4cc(C)[nH]n4)nnc3s2)cc1,x,x,x,3%,10%,x
O=C(NCc1cccc(F)c1)c1ccc(CS(=O)c2ccccc2Cl)o1 (stereo unspecified),x,x,-2,5%,-10%,x
O=C(CCSc1ccccc1)OCn1nnc2ccccc2c1=O,13,i,-5,-7%,4µM*,5%
CC(=O)Oc1cc2c(cc1OC(C)=O)C(=O)CCCC2,-2,i,66*,-52%,-14%,x
COCc1ccc(CN2CCOc3ccc(C4=CCCCC4)cc3C2)o1,x,i,x,x,x,x
CC1=NOC(=O)/C1=C\c1ccc(-c2cc(Cl)ccc2Cl)o1,-63*,i,-6,-17%,-20%,-4%
CC1(C)CC(N=c2cc(-c3ccccc3)oc3ccc(Cl)cc23)CC(C)(C)N1,-17,i,-15,16µM*,u,1%[11.3 µM]
